Laboratory results taken from PubChem BioAssay (NCATS).
Records with an inconclusive call do not appear. Active and inactive are the calls of the source. Calls follow the shape of the dose curve; as a rule, active = well fitted inhibition curve with a large enough effect; inconclusive = small, poorly fitted or top-dose-only effect; inactive = no such curve, though single readings can be large or run the other way.

Assay: qHTS assay for measurement of the activity of small molecule inhibitors on Zika virus induced Caspase-3 activity in human iPSC derived neural progenitor cells (hNPCs) (AID 1224857); also: nearly all actives have a fitted effect of over 65% in size; also: potency is read from the fitted curve at half-maximal effect; as to activity change, negative = inhibition: % of control where 0% means no effect
Conditions: hNPCs ZIKV-induced caspase-3/7, Caspase-Glo luminescence, 6 h; series mostly up to 45.7 µM; activity change, negative = inhibition: at the top concentration
In short: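 After overnight (16–20 h) culture at 350 cells/well, hNPCs get compound, then ZIKV 2 FFU/cell one hour later. Six hours on, Caspase-Glo 3/7 is added and luminescence measured.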

SMILES	activity change, negative = inhibition	Potency
COc1cc2nc(Cl)nc(N)c2cc1OC	22.7% (inactive)	
CCN1CCCC1CN (centres undefined)	-5.25% (inactive)	
Nc1ccc(C(=O)OCC(O)CO)cc1 (centres undefined)	11.4% (inactive)	
CCCc1ccc(OCC(=O)N2CCN(C(=O)COc3ccc(CCC)cc3OC)CC2)c(OC)c1	31.5% (inactive)	
CN1CCCN(C(c2ccccc2)c2ccc(Cl)cc2)CC1 (centres undefined)	20.2% (inactive)	
CCOC(=O)C(=O)CCc1ccccc1	8.4% (inactive)	
CCC(=O)O[C@H]1[C@H](O[C@@H]2[C@@H](C)[C@H](O[C@H]3C[C@@](C)(OC)[C@@H](O)[C@H](C)O3)[C@@H](C)C(=O)O[C@H](CC)[C@@](C)(O)[C@H](O)[C@@H](C)C(=O)[C@H](C)C[C@@]2(C)O)O[C@H](C)C[C@@H]1N(C)C	4.7% (inactive)	
CCN(CC)CCNC(=O)c1ccc(NS(C)(=O)=O)cc1	-4.15% (inactive)	
CCCCN(CCCC)C(C(N)=O)c1ccc(OC)cc1 (centres undefined)	-8.68% (inactive)	
Cc1ccc2ccc(Cl)cc2n1	-1.1% (inactive)	
N#Cc1cc(NC(=O)C(=O)O)c(Cl)c(NC(=O)C(=O)O)c1	9.61% (inactive)	
CC(C)(C)c1ccc(O)c(O)c1		35.5 µM (active)
COc1cc(OC)nc(O[C@H](C(=O)O)C(OC)(c2ccccc2)c2ccccc2)n1	-0.95% (inactive)	
NS(=O)(=O)c1cc2c(cc1Cl)CN(C1CCCCC1)C2=O	-9.59% (inactive)	
CCCCC(=O)OCC(=O)[C@H]1[C@H](C)C[C@H]2[C@@H]3C[C@H](F)C4=CC(=O)C=C[C@]4(C)[C@@]3(F)[C@@H](O)C[C@@]21C	29.7% (inactive)	
CCOC(=O)O[C@]1(C(=O)OCCl)CC[C@H]2[C@@H]3CCC4=CC(=O)C=C[C@]4(C)[C@H]3[C@@H](O)C[C@@]21C	-2.59% (inactive)	
COc1ccccc1N1CCN(CC(O)COc2cc(OC)c(OC)c(OC)c2)CC1 (centres undefined)	-3.79% (inactive)	
CNC[C@H](O)[C@@H](O)[C@H](O)[C@H](O)CO	3.84% (inactive)	
CCCCNc1ccc(C(=O)OCCN(CC)CC)cc1	7.56% (inactive)	

SMILES	activity change, negative = inhibition	Potency
CC(C)C(=O)Nc1cccc(C2CN3CCSC3=N2)c1 (centres undefined)	-3.03% (inactive)	
COc1cc(/C=C/C(N)=O)cc(OC)c1OC	19.7% (inactive)	
C=CCOc1cc(Cl)ccc1C(=O)NCCN(CC)CC	1.9% (inactive)	
CC(C)C(=O)Nc1cccc(C(F)(F)F)c1	-4.41% (inactive)	
O=C(CCC1CCN(Cc2ccccc2)CC1)c1ccc2c(c1)NCCCC2	-1.57% (inactive)	
O=C(O)CCCC[P+](c1ccccc1)(c1ccccc1)c1ccccc1	-8.81% (inactive)	
CC(=O)N(c1onc(C)c1C)S(=O)(=O)c1ccc(N)cc1	-9.96% (inactive)	
CCCCCN(CCCOC)C(=O)C(CCC(=O)O)NC(=O)c1ccc(Cl)c(Cl)c1 (centres undefined)	-6.93% (inactive)	
N#CC1(c2ccc(F)cc2)CCC(=O)CC1	14% (inactive)	
Cc1onc(-c2ccccc2)c1C(=O)Cl	-11.4% (inactive)	
Cc1cccc(C)c1NC(=O)c1ccc(N)cc1	0.861% (inactive)	
Cc1cccc(OCC(O)CNC(C)(C)C)c1C (centres undefined)	5.48% (inactive)	
CC(COc1ccccc1)NN (centres undefined)	-7.21% (inactive)	
CCOC(=O)N1CCC(Nc2ccc(Cl)cc2N)CC1	-13% (inactive)	
CCOC(=O)C(=O)CCCCCCl	1.13% (inactive)	
COC(=O)c1cc(Cl)ccc1NS(=O)(=O)C(F)(F)F	-4.12% (inactive)	
CC(C)C(=O)OCc1cccc(OC(=O)[C@@H]2N3C(=O)[C@@H](NC(=O)Cc4ccccc4)[C@H]3SC2(C)C)c1	7% (inactive)	
C[C@H]1C[C@H](O)c2ccsc2S1(=O)=O	-2.1% (inactive)	

Assay: qHTS assay for measurement of the activity of small molecule inhibitors on Zika virus induced Caspase-3 activity in human astrocytoma cells (AID 1224859);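 also: plate controls were ZIKV-infected untreated cells for no effect and uninfected cells for full effect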
Conditions: SNB-19 ZIKV-induced caspase-3/7, luminescence, 6 h; series mostly up to 45.7 µM; activity change, negative = inhibition: at the top concentration
In short: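 Inhibition of Zika-induced caspase-3/7 activity: SNB-19 cells, 1 h compound pretreatment, ZIKV 2 FFU/cell for 6 h at 37 C, Caspase-Glo luminescence read-out.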

SMILES	activity change, negative = inhibition
COc1cc2nc(Cl)nc(N)c2cc1OC	5.83% (inactive)
CCN1CCCC1CN (centres undefined)	1.54% (inactive)
Nc1ccc(C(=O)OCC(O)CO)cc1 (centres undefined)	-4.08% (inactive)
CCCc1ccc(OCC(=O)N2CCN(C(=O)COc3ccc(CCC)cc3OC)CC2)c(OC)c1	1.95% (inactive)
CN1CCCN(C(c2ccccc2)c2ccc(Cl)cc2)CC1 (centres undefined)	-1.21% (inactive)
CCOC(=O)C(=O)CCc1ccccc1	-5.92% (inactive)
CCC(=O)O[C@H]1[C@H](O[C@@H]2[C@@H](C)[C@H](O[C@H]3C[C@@](C)(OC)[C@@H](O)[C@H](C)O3)[C@@H](C)C(=O)O[C@H](CC)[C@@](C)(O)[C@H](O)[C@@H](C)C(=O)[C@H](C)C[C@@]2(C)O)O[C@H](C)C[C@@H]1N(C)C	7.74% (inactive)
CCN(CC)CCNC(=O)c1ccc(NS(C)(=O)=O)cc1	-5.89% (inactive)
CCCCN(CCCC)C(C(N)=O)c1ccc(OC)cc1 (centres undefined)	6.2% (inactive)
Cc1ccc2ccc(Cl)cc2n1	2.24% (inactive)
N#Cc1cc(NC(=O)C(=O)O)c(Cl)c(NC(=O)C(=O)O)c1	-4.78% (inactive)
CC(C)(C)c1ccc(O)c(O)c1	-13.4% [at 92.8 µM] (inactive)
COc1cc(OC)nc(O[C@H](C(=O)O)C(OC)(c2ccccc2)c2ccccc2)n1	-1.92% (inactive)
NS(=O)(=O)c1cc2c(cc1Cl)CN(C1CCCCC1)C2=O	-1.16% (inactive)
CCCCC(=O)OCC(=O)[C@H]1[C@H](C)C[C@H]2[C@@H]3C[C@H](F)C4=CC(=O)C=C[C@]4(C)[C@@]3(F)[C@@H](O)C[C@@]21C	-0.154% (inactive)
CCOC(=O)O[C@]1(C(=O)OCCl)CC[C@H]2[C@@H]3CCC4=CC(=O)C=C[C@]4(C)[C@H]3[C@@H](O)C[C@@]21C	-1.76% (inactive)
COc1ccccc1N1CCN(CC(O)COc2cc(OC)c(OC)c(OC)c2)CC1 (centres undefined)	-15% (inactive)
CNC[C@H](O)[C@@H](O)[C@H](O)[C@H](O)CO	0.509% (inactive)
CCCCNc1ccc(C(=O)OCCN(CC)CC)cc1	7.56% (inactive)

SMILES	activity change, negative = inhibition
CC(C)C(=O)Nc1cccc(C2CN3CCSC3=N2)c1 (centres undefined)	0.902% (inactive)
COc1cc(/C=C/C(N)=O)cc(OC)c1OC	5.33% (inactive)
C=CCOc1cc(Cl)ccc1C(=O)NCCN(CC)CC	0.701% (inactive)
CC(C)C(=O)Nc1cccc(C(F)(F)F)c1	24.7% (inactive)
O=C(CCC1CCN(Cc2ccccc2)CC1)c1ccc2c(c1)NCCCC2	0.689% (inactive)
O=C(O)CCCC[P+](c1ccccc1)(c1ccccc1)c1ccccc1	1.84% (inactive)
CC(=O)N(c1onc(C)c1C)S(=O)(=O)c1ccc(N)cc1	-0.874% (inactive)
CCCCCN(CCCOC)C(=O)C(CCC(=O)O)NC(=O)c1ccc(Cl)c(Cl)c1 (centres undefined)	2.34% (inactive)
N#CC1(c2ccc(F)cc2)CCC(=O)CC1	28.7% (inactive)
Cc1onc(-c2ccccc2)c1C(=O)Cl	13.6% (inactive)
Cc1cccc(C)c1NC(=O)c1ccc(N)cc1	-0.586% (inactive)
Cc1cccc(OCC(O)CNC(C)(C)C)c1C (centres undefined)	2.58% (inactive)
CC(COc1ccccc1)NN (centres undefined)	12.9% (inactive)
CCOC(=O)N1CCC(Nc2ccc(Cl)cc2N)CC1	-6.12% (inactive)
CCOC(=O)C(=O)CCCCCCl	-9.12% (inactive)
COC(=O)c1cc(Cl)ccc1NS(=O)(=O)C(F)(F)F	-8.12% (inactive)
CC(C)C(=O)OCc1cccc(OC(=O)[C@@H]2N3C(=O)[C@@H](NC(=O)Cc4ccccc4)[C@H]3SC2(C)C)c1	16.9% (inactive)
C[C@H]1C[C@H](O)c2ccsc2S1(=O)=O	5.68% (inactive)
